# Assay results from the supplement of paper PMC12819154, “High-throughput peptide-centric local stability assay extends protein–ligand identification to membrane proteins, tissues and bacteria” (Nature Structural & Molecular Biology, 2025).
# Compound: Nc1ncnc2c1ncn2[C@@H]1O[C@H](COP(=O)(O)OP(=O)(O)OP(=O)(O)O)[C@@H](O)[C@H]1O [adenosine 5'-triphosphate]
# Assay: log2 fold change of tryptic peptide abundance, ligand vs vehicle (limited proteolysis) (log2 ratio); higher = more trypsin-susceptible (destabilized)
# Conditions: ligand concentration: 5 mM; sample: E. coli desalted lysate; replicate design: treated before aliquoting
# Experimental: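 HT-PELSA: desalted E. coli K-12 BW25113 lysate (with 12 mM MgCl2) incubated with 5 mM ATP (pH 7) or water for 30 min at 25 C, then a 4 min trypsin pulse at 22 C. Peptides were quantified by DIA-MS (4 replicates). Value is the peptide log2 fold change (treated/control); negative = stabilized. Scale: negative = ligand-stabilized region.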
# 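Note: lysate desalted by size exclusion to strip endogenous ATP, peptide intensities built from DIA-NN precursor signals, and peptides missing any value discarded before comparison.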
# Chain of UniProt P08400 (P08400 whole entry): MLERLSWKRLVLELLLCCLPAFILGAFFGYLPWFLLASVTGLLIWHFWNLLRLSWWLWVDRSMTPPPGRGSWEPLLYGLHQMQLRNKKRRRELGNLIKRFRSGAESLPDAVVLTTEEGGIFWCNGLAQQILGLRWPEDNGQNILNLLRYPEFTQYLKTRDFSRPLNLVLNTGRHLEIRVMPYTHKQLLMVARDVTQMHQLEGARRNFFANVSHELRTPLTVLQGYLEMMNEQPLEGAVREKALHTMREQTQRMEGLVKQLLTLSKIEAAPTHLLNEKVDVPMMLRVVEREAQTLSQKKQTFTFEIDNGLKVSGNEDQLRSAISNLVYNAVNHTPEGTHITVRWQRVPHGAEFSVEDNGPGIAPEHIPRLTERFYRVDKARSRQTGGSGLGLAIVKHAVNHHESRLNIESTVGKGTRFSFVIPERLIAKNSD
# Chain of UniProt P04693 (P04693 whole entry): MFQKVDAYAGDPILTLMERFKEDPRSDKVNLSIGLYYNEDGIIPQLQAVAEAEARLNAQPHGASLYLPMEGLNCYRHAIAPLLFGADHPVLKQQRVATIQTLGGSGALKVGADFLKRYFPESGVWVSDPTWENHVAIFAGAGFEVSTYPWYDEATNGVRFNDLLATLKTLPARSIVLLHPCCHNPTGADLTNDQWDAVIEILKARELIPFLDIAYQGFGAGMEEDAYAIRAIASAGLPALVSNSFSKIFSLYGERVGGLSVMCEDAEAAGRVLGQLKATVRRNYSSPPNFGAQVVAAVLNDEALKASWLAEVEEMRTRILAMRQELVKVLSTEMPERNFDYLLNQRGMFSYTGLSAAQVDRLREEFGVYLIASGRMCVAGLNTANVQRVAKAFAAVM
# Chain of UniProt P32125 (P32125 whole entry): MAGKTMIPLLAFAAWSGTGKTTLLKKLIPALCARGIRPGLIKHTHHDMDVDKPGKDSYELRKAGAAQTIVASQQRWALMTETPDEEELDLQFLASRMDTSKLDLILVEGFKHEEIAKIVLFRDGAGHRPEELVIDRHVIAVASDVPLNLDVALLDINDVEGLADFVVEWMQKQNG
# Chain of UniProt Q46919 (Q46919 whole entry): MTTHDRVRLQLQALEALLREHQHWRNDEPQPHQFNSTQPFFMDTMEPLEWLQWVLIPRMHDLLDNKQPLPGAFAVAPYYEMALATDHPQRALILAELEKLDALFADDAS
# Chain of UniProt P08373 (P08373 whole entry): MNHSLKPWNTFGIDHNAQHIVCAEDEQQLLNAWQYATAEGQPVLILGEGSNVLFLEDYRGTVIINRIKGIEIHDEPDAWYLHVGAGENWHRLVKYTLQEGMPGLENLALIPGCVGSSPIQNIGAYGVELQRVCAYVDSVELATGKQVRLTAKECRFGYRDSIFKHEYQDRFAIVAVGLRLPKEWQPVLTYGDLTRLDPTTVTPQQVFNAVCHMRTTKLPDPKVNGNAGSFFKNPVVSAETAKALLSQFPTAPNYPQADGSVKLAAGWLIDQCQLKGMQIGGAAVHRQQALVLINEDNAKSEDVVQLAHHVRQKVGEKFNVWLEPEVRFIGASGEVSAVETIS
# Chain of UniProt P77364 (P77364 whole entry): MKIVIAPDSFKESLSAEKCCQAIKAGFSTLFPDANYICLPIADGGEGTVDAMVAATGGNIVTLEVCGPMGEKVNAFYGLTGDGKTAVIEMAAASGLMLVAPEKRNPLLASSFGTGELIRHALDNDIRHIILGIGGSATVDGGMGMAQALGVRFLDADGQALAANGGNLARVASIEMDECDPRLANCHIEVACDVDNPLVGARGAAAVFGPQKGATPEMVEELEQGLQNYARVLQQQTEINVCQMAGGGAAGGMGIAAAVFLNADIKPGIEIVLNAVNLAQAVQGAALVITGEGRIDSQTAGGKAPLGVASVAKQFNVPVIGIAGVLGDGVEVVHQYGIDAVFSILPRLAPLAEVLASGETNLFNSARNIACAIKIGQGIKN
# Chain of UniProt P77689 (P77689 whole entry): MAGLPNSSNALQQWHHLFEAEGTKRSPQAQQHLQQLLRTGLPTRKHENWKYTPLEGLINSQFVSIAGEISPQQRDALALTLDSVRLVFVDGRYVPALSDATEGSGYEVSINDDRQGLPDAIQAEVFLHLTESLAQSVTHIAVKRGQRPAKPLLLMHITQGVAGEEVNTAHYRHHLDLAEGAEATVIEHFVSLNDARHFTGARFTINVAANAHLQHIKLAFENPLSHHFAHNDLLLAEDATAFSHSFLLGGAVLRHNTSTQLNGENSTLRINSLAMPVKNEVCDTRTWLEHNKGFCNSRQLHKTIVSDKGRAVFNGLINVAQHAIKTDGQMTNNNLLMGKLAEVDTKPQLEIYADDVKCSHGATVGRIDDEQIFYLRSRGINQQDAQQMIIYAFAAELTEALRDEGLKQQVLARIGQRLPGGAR
# Chain of UniProt P25741 (P25741 whole entry): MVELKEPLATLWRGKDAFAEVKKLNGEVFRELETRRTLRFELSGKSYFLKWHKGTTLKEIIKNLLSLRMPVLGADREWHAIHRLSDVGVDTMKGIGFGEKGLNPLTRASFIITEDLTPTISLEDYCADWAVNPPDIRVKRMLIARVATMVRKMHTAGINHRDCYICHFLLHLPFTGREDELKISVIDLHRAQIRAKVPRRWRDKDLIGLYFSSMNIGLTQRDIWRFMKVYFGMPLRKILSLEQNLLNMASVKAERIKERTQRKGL
# Chain of UniProt P37339 (P37339 whole entry): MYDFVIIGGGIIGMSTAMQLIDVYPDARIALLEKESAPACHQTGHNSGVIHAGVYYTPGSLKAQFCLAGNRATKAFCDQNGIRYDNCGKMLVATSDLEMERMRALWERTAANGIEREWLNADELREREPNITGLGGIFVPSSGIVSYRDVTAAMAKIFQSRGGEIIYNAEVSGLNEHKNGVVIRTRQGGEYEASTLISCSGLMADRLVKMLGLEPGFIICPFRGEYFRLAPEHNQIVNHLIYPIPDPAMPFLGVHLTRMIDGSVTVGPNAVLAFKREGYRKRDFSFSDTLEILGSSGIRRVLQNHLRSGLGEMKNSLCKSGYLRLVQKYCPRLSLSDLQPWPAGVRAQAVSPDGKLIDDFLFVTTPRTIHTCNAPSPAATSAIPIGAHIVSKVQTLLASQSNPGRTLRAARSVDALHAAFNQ
# Chain of UniProt P0ACL0 (P0ACL0 whole entry): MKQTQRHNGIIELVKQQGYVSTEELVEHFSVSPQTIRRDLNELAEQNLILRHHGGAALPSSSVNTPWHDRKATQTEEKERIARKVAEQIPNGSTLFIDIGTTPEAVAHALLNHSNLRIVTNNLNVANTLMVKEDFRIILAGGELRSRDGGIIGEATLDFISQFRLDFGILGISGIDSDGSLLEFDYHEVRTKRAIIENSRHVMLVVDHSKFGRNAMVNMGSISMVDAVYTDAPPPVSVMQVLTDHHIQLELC
row,Target,log2 fold change
1,"UniProt P04693 (peptide sequence: HAIAPLLFGADHPVLKQQR, peptide start residue: 77)",0.961
2,"UniProt Q46919 (peptide sequence: MHDLLDNK, peptide start residue: 59)",0.557
3,"UniProt P08400 (peptide sequence: FSFVIPER, peptide start residue: 417)",2.08
4,"UniProt P25741 (peptide sequence: LSDVGVDTMK, peptide start residue: 84)",-0.922
5,"UniProt P77689 (peptide sequence: INSLAMPVKNEVCDTR, peptide start residue: 270)",1.09
6,"UniProt P37339 (peptide sequence: AFCDQNGIR, peptide start residue: 75)",0.681
7,"UniProt P77364 (peptide sequence: IDSQTAGGKAPLGVASVAK, peptide start residue: 295)",-0.814
8,"UniProt P32125 (peptide sequence: AGAAQTIVASQQR, peptide start residue: 63)",-0.686
9,"UniProt P0ACL0 (peptide sequence: IILAGGELR, peptide start residue: 137)",-0.596
10,"UniProt P08373 (peptide sequence: VNGNAGSFFKNPVVSAETAK, peptide start residue: 223)",0.267
11,"UniProt P02358 (peptide sequence: TKHAVTEASPMVK, peptide start residue: 92)",0.374
